# Source: PubChem BioAssay (National Center for Advancing Translational Sciences (NCATS))
# TRb SRC2 PPI: qHTS for Inhibitors of the Interaction of Thyroid Hormone Receptor and Steroid Receptor Coregulator 2. Thyroid hormone receptor beta (Homo sapiens), P10828. TRbeta-SRC2 peptide binding, fluorescence polarization; receptor liganded with 1 µM T3. Potency, µM (doses to about 106 µM), for inactives: at the highest dose activity change, negative = inhibition, usual class: inhibitors. 280,000 compounds, 0.065% hits. AID 1469, 2008;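 note: plate controls were bound peptide for no effect and peptide without receptor for full effect; nearly all actives have a fitted effect of over 50% in size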
# Target sequence (P10828 whole entry, looked up): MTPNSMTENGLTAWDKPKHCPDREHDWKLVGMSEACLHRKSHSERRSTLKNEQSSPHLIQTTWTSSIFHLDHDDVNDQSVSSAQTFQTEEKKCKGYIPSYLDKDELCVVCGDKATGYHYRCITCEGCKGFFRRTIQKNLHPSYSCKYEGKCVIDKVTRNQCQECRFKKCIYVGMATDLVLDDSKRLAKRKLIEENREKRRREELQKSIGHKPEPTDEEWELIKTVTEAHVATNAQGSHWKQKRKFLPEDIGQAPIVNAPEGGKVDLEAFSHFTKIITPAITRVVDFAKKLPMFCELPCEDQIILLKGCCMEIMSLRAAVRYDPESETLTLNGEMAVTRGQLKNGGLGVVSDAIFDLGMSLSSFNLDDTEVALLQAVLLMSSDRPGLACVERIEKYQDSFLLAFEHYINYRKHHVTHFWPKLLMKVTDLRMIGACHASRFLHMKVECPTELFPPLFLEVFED
#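 A fluorescence polarization screen tested compounds at multiple concentrations against complex formation between 0.6 uM TRb ligand-binding domain and 20 nM Texas Red SRC2 peptide, with 1 uM T3 present; readout after 5 hr.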
# Tau fluor cs: Counterscreen qHTS for Inhibitors of Tau Fibril Formation, Fluorescence Polarization | tau K18 P301L Alexa594 fluorescence, heparin fibrillization | Potency, µM (doses to about 57.7 µM), for inactives: top-dose activity change, negative = decrease | 280,000 compounds, 0.93% hits | AID 1463, 2008; note: nearly all actives have a fitted effect of over 55% in size
#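 Human K18 P301L tau (15 uM unlabeled plus 0.24 uM Alexa 594-labeled, final) in 100 mM sodium acetate pH 7 was mixed with compound and 20 uM heparin and incubated 6 hr at 37 C.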
# Tau ThT inhib: qHTS for Inhibitors of Tau Fibril Formation, Thioflavin T Binding; Microtubule-associated protein tau (Homo sapiens), P10636; recombinant tau K18 P301L, heparin-induced fibrillization, ThT fluorescence; Potency, µM (titrated, usually from 57.4 µM), for inactives: at the highest dose activity, negative = inhibition, usual class: inhibitors; 270,000 compounds, 2.1% hits; AID 1460, 2008; note: nearly all actives have a fitted effect of over 55% in size
# Target sequence (P10636 561-689 P618L limits assumed): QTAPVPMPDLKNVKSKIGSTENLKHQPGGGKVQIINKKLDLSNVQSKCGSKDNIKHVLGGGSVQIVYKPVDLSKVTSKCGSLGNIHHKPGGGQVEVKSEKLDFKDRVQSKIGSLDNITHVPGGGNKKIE
#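 Heparin-induced fibrillization of the P301L-mutant K18 repeat-domain fragment of human tau was followed by ThT binding in quantitative high-throughput format.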
# TexasRed fluor: Total Fluorescence Counterscreen for Inhibitors of the Interaction of Thyroid Hormone Receptor and Steroid Receptor Coregulator 2 | AID 1479, 2009 | TRb/SRC2 Texas Red total fluorescence interference | Potency, µM (doses to about 106 µM), without a hit: top-dose fluorescence change, negative = quenching | 280,000 compounds, 0.29% hits; active = well fitted curve in either direction with a large enough effect; inconclusive = small, poorly fitted or top-dose-only effect
#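 Human TRβ ligand-binding domain (0.6 uM) and Texas Red SRC2 peptide (20 nM) in Tris buffer with 1 uM T3 and 5% DMSO were incubated with pinned compound for 5 hr at ambient temperature. Total fluorescence was computed as S + 2P (555/632 nm).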
# Tau fibril FP: qHTS for Inhibitors of Tau Fibril Formation, Fluorescence Polarization; Microtubule-associated protein tau (Homo sapiens), P10636; K18 P301L tau heparin fibrillization, Alexa594 FP, 6 h; Potency, µM (series often up to 57.7 µM), inactives show at the top dose activity, negative = inhibition, most hits filed as inhibitors; 280,000 compounds, 0.39% hits; AID 1468, 2008; note: nearly all actives have a fitted effect of over 55% in size
#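 Heparin (20 uM) drove fibril formation of recombinant tau K18 P301L, 15 uM unlabeled with 0.24 uM Alexa 594 label, for 6 hr at 37 C in 100 mM sodium acetate pH 7. Fluorescence polarization (555/632 nm) read 1 hr after 30 uM ThT.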
# An asterisk follows results filed as active; ? = inconclusive; . = not tested or not shown; [ ] = dose if it differs, or a comment. In the library only some 3.1% were active in any assay of this set; here they are far more common. Unless noted, calls come from the whole dose curve; as a rule, active = well fitted curve in the direction sought with a large enough effect; inconclusive = small, poorly fitted or top-dose-only effect, or another doubt; inactive = no such curve, though single readings can be large; an effect the other way counts as inactive or inconclusive. Unless noted, % is set by controls: 0 for no effect and ±100 for the full control effect; potency is the fitted concentration of half-maximal effect.
SMILES,TRb SRC2 PPI,Tau fluor cs,Tau ThT inhib,TexasRed fluor,Tau fibril FP
CCN(CCO)c1ccc(N=Nc2cc(C)[nH]n2)cc1,6%,-15%,10µM*,-3%,12%
COc1ccc(-n2c(C)c(C(C)=O)c(C(C)=O)c2C)cc1OC,-19%,-2%,-5%,1%,4%
COc1ccc(/C=N/NC(=O)CN2CCSCC2)c(OC)c1,1%,-9%,-14%,0%,-1%
Oc1ccc(N=Nc2cccc(Cl)c2)cc1C=Nc1ccc(N2CCOCC2)cc1,-10%,-15%,?,-8%,-7%
COc1ccc(-c2nc(SCC(=O)NC3CCCC3)c(-c3ccc(F)cc3)[nH]2)cc1,-4%,14µM*[quencher],?,-4%,8%
CCOC(=O)C1(C)/C(=N/Nc2ccccc2OC)C(=O)C(=O)N1c1ccccc1 (configuration not stated),-10%,-15%,16µM*,-3%,-11%
Cc1c(C(=O)c2no[n+]([O-])c2C(=O)c2cnn(C)c2C)cnn1C,-4%,-19%,14µM*,0%,?
COC(=O)\C(C(C)=O)=C(/C=C/C=C/C=C/N(C)C)N(C)C,-15%,-24%,16µM*,9%,?
CCOC(=O)CC1C(=O)NCCN1c1nc2c(C)cccn2c(=O)c1/C=C1\SC(=S)N(CC(C)C)C1=O (configuration not stated),11%,-13%,10µM*,-3%,-11%
Cc1c(Cl)sn(-c2ccc(Cl)cc2)c1=O,5%,-20%,14µM*,1%,?
CN=c1scc(-c2ccccc2F)n1/N=C/c1ccc(O)c(O)c1O,-4%,25µM*[quencher],14µM*,-23%,?
COCCCNC(=O)c1ccc2c(=O)n(CC3CCCO3)c(=S)[nH]c2c1 (configuration not stated),-7%,-5%,-3%,-2%,4%
Cc1[nH]c2ccccc2c1/C=N/Nc1cccc(C(=O)O)c1,0%,?,13µM*,0%,-8%
OC[C@@H]1[C@@H](c2ccccc2)C(c2ccccc2)=NN1c1ccccc1,4%,13µM*[quencher],?,-4%,?
Cc1cc(C)c2c(=O)n(CC(=O)Nc3cccc(F)c3)sc2n1,2%,-23%,14µM*,-9%,14µM*
COc1cc(/C=C/C(=O)N2C(=O)c3cccc(N)c3C2=O)cc(OC)c1OC,-6%,-15%,?,1%,?
Cc1ccc(N2C(=O)C(CC(=O)Nc3cccc(F)c3)N(CCc3ccccc3F)C2=O)cc1 (configuration not stated),4%,?,16%,-2%,?
O=C(COC(=O)/C=C/c1ccco1)Nc1ccc(F)cc1Cl,5%,-11%,-14%,-3%,-4%
CCOc1cc(S(=O)(=O)NCCc2c(C)[nH]c3ccc(C)cc23)ccc1F,6%,?,-8%,-3%,?
O=C(Nc1ccccc1)Nc1cccc(C(F)(F)F)c1,0%,-30%,1%,1%,?
O=C(NCc1ccc2[nH]c3c(c2c1)CCCC3)c1ccc(S(=O)(=O)N2CCOCC2)cc1,4%,?,-15%,-1%,13%
CN1CCc2c(sc3c2C(=O)NC(c2ccc(OC(=O)c4ccccc4)cc2)N3)C1 (configuration not stated),-12%,-14%,5.6µM*,15%,?
CCCCCC(=O)Nc1ccc(S(=O)(=O)Nc2nccc(C)n2)cc1,1%,-2%,-2%,-1%,-2%
O=C(CO/N=C/c1cccc([N+](=O)[O-])c1)Nc1ccc2ccccc2c1,-3%,13µM*[quencher],?,1%,-6%
CC1(C)O[C@H]2O[C@@H]([C@H](O)CON3C(=O)c4ccccc4C3=O)[C@H](O)[C@H]2O1,3%[11.2 µM],-19%[11.6 µM],-18%[11.5 µM],1%[11.2 µM],-3%[11.6 µM]
SMILES,TRb SRC2 PPI,Tau fluor cs,Tau ThT inhib,TexasRed fluor,Tau fibril FP
CCOc1ccccc1C(=O)Nc1cc(Cl)ccc1O,10%,18µM*[quencher],?,-3%,?
O=C(/C(=N/N=C/c1ccc(O)c(O)c1O)c1ccccc1)c1ccccc1,0%,7%,10%,-1%,-3%
c1ccc(CN=C2NN=C(c3ccccc3)CS2)cc1,1%,-17%,?,-6%,-6%
O=C1NC(=S)S/C1=C\c1coc2ccccc2c1=O,-23%,-4%,7.9µM*,14%,-8%
Cc1ccc(-c2[nH]c3ccccc3c2SCCNC(=O)c2ccc(S(=O)(=O)N(C)C)cc2)cc1,4%,?,-2%,-4%,8%
CCOc1ccccc1C(=O)Nc1cc2c(cc1N1CCCCC1)n(C)c(=O)n2C,0%,-13%,?,-4%,1%
O=C(Nc1ccc(Cl)cc1)Nc1ccc(N2CCOCC2)cc1,-1%,?,?,-2%,14%
Cc1nn(C)c(Oc2ccccc2)c1/C=N/OCc1ccc(C(=O)OC(C)(C)C)cc1,-5%[201 µM],.,.,-1%[201 µM],.
Cc1c(C#N)c(NC(=O)CCl)n(Cc2cccs2)c1C,-8%,-5%,?,4%,0%
COc1ccc(C(=O)c2sc3nc(-c4ccccc4)ccc3c2N)cc1,7%,10µM*[quencher],?,-2%,-18%
O=C(CNC(=O)c1ccccc1F)OCc1nc2ccccc2s1,-1%,1%,-10%,-2%,0%
O=[N+]([O-])c1ccc(N=Nc2c(Cl)cc(O)cc2Cl)cc1,1%,8.9µM*[quencher],.,-9%,32µM*
COc1cc(N=Nc2c(O)c3ccccc3[nH]c2=O)c(OC)cc1N=Nc1ccccc1,-13%,?,7.1µM*,-6%,-12%
O=C1COc2ccc(-c3cc(-c4ccc(Cl)cc4)c4c(n3)-c3ccccc3OC4)cc2N1,-7%,-12%,3%,10µM*[quencher],?
O=C1C(=C(O)c2ccccc2)C(=O)c2ccccc21,-19%,-22%,?,0%,?
C=CCSc1nc2ccccc2n1C(=O)/C=C/c1cc(OC)c(OC)c(OC)c1,-6%,-17%,25µM*,3%,22µM*
O=C(O)c1ccccc1C(=O)Nc1ccc(-n2ccc(C(F)(F)F)n2)cc1,-2%,-6%,-3%,-2%,2%
CN(C)c1ccc(C(=O)/C=C/c2ccco2)cc1,3%,-26%,10µM*,-8%,-5%
